Rows were chosen to be rich in hits. Some 3.2% of all compounds tested hit in one or more screens of this group.
Mtb FBA inh: inhibits M. tuberculosis FBA enzyme; P9WQA3; purified M. tuberculosis FBA, fluorescence read-out; inhibition, % at 1 µM; actives 2.3% (n = 360,000);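 note: 0% = vehicle and 100% = reference inhibitor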
TcdB GH inh: TcdB glycohydrolase inhibition | P18177 | TcdB glycohydrolase enzymatic assay, plate reader | actives 0.24% (n = 350,000) | inhibition, % at 9.99 µM; in the data active = inhibition above about 10%
GDH-TPI counter-1: counter-screen for M. tuberculosis FBA inhibitors: GDH-TPI coupled enzymes | GDH-TPI coupled enzyme counterscreen, NADH absorbance | inhibition, % at 4.8 µM | actives 1.2% (n = 360,000) | AID 588335; in the data active = inhibition above about 30%;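 note: 0% = DMSO wells and 100% = wells lacking the enzyme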
PrPC TRFRET: reduces human prion protein on the cell surface; AID 720596; cell surface PrPC, TR-FRET read-out; inhibition, % at 13.8 µM; actives 0.43% (n = 370,000); in the data active = inhibition above about 24%; note: 0% = median of the test wells and 100% = reference compound wells
Y pestis TopoI: Y. pestis Topo-I inhibition via cleavage products. Y. pestis Topo-I cleavage product accumulation, plate reader. activity, % at 10 µM. actives 0.064% (n = 360,000). AID 504884; in the data active = activity above about 50%, passing the limit was not always enough
Mtb FBA inh conf: confirmation of M. tuberculosis fructose-bisphosphate aldolase inhibitors; shares compounds with Mtb FBA inh; purified M. tuberculosis FBA, fluorescence read-out; inhibition, % at 1 µM; actives 78% (n = 5,600);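 note: 0% = vehicle wells and 100% = reference inhibitor wells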
GDH-TPI counter-2: inhibits GDH-TPI coupling enzymes, flagging Mtb FBA hits; shares compounds with Mtb FBA inh; actives 81% (n = 5,600); GDH-TPI coupled enzyme counterscreen, fluorescence; inhibition, % at 1 µM; in the data active = inhibition above about 10%
Numbers without * were called inactive. Cut-off read from the data, not from the text of the source, unless noted: active = inhibition above about 27%; inactive = the rest.

How did Cc1ccc(C2Nc3ccccc3C(=O)N2Cc2ccco2)cc1 (configuration not stated) do in these assays?
Mtb FBA inh: 43*; GDH-TPI counter-1: 14; PrPC TRFRET: 0; Y pestis TopoI: 5; Mtb FBA inh conf: 86*; GDH-TPI counter-2: 56*

What do the screens show for `COc1ccc2[nH]c(C(=O)N(Cc3ccccn3)Cc3ccccn3)cc2c1`?
Mtb FBA inh: 34*; TcdB GH inh: 0; GDH-TPI counter-1: 9; PrPC TRFRET: 6; Y pestis TopoI: -2; Mtb FBA inh conf: 132*; GDH-TPI counter-2: 113*

Results for COc1cc2nc(N3CCN(c4cc(C)ccc4C)CC3)nc(N)c2cc1OC ?
Mtb FBA inh: 6; TcdB GH inh: 1; GDH-TPI counter-1: 15; PrPC TRFRET: -12; Y pestis TopoI: -27

Results for O=C1c2ccc3c4c(ccc(c24)C(=O)N1c1cccc(O)c1)CC3 ?
Mtb FBA inh: 3; TcdB GH inh: 1; GDH-TPI counter-1: 9; PrPC TRFRET: -1; Y pestis TopoI: 9

What do the screens show for `O=C(COC(=O)c1ccccc1C(=O)c1ccccc1)Nc1cccc([N+](=O)[O-])c1`?
Mtb FBA inh: 55*; TcdB GH inh: 2; GDH-TPI counter-1: 5; PrPC TRFRET: -10; Y pestis TopoI: -1; Mtb FBA inh conf: 85*; GDH-TPI counter-2: 74*

What do the screens show for `Fc1cccc(Nc2c3c(nc4ccccc24)CCC3)c1`?
Mtb FBA inh: 3; TcdB GH inh: 2; GDH-TPI counter-1: 15; PrPC TRFRET: 16; Y pestis TopoI: 7

Results for CC1CC(C)CN(C(=O)Cn2c(SCC(=O)N3CCc4ccccc4C3)nc3ccccc32)C1 (configuration not stated) ?
Mtb FBA inh: 48*; GDH-TPI counter-1: -3; PrPC TRFRET: -3; Y pestis TopoI: 21; Mtb FBA inh conf: 69*; GDH-TPI counter-2: 49*

Results for CN(C)CCCNc1nc(-c2ccccc2)nc2ccccc12 ?
Mtb FBA inh: -2; TcdB GH inh: 3; GDH-TPI counter-1: 16; PrPC TRFRET: -1; Y pestis TopoI: -9

How did CC=Cc1ccc2n(c1=O)C[C@H]1[C@H](CO)[C@@H](C(=O)N(C)C)[C@@H]2N1C(=O)c1ccc(F)cc1 (mixture of isomers) do in these assays?
TcdB GH inh: 0

Results for CCc1sc(C(=O)Nc2ccc(NC(C)=O)cc2)cc1C ?
Mtb FBA inh: 27*; TcdB GH inh: 2; GDH-TPI counter-1: 2; PrPC TRFRET: -5; Y pestis TopoI: -1; Mtb FBA inh conf: 1; GDH-TPI counter-2: 0

What do the screens show for `COCCCNC(=O)COc1ccc2oc3c(c2c1)CCCC3`?
Mtb FBA inh: 0; TcdB GH inh: -1; GDH-TPI counter-1: -11; PrPC TRFRET: -3; Y pestis TopoI: 23

How did Nc1nc(-c2ccc(-c3ccccc3)cc2)cs1 do in these assays?
Mtb FBA inh: 33*; TcdB GH inh: 2; GDH-TPI counter-1: 3; PrPC TRFRET: 4; Y pestis TopoI: -5; Mtb FBA inh conf: active; GDH-TPI counter-2: active

What do the screens show for `CCCc1cc(=O)[nH]c2nnc(SCC(=O)NC3CCCC3)n12`?
Mtb FBA inh: 3; TcdB GH inh: 2; GDH-TPI counter-1: -6; PrPC TRFRET: -3; Y pestis TopoI: 9

What do the screens show for `COc1ccc(-c2c[n+]3c4n2CCCCC4=C(c2ccccc2)C3)cc1`?
Mtb FBA inh: 106*; GDH-TPI counter-1: 20; PrPC TRFRET: -4; Y pestis TopoI: 0; Mtb FBA inh conf: -2; GDH-TPI counter-2: -4

Results for CC1=C(C(=O)OC(C)C)C(c2cccnc2)C2=C(CCCC2=O)N1 (configuration not stated) ?
Mtb FBA inh: 36*; GDH-TPI counter-1: 15; PrPC TRFRET: -2; Y pestis TopoI: 5; Mtb FBA inh conf: 3; GDH-TPI counter-2: -2

What do the screens show for `O=C(NN=Cc1cc(Br)c(O)c(Br)c1)c1ccccc1NS(=O)(=O)c1cccs1`?
Mtb FBA inh: 79*; TcdB GH inh: 14*; GDH-TPI counter-1: 48*; PrPC TRFRET: -2; Y pestis TopoI: -3; Mtb FBA inh conf: 165*; GDH-TPI counter-2: 135*

What do the screens show for `Nc1nc2ccc(O)cc2s1`?
Mtb FBA inh: 5; GDH-TPI counter-1: 2; PrPC TRFRET: 0; Y pestis TopoI: -12

What do the screens show for `CCC1(C)Cc2ccccc2-c2nc3n(c(=O)c21)CCCCC3` (configuration not stated)?
Mtb FBA inh: -1; GDH-TPI counter-1: -3; PrPC TRFRET: -3; Y pestis TopoI: 15

How did CO[C@@H]1CC[C@@H]2CCN(C)C(=O)[C@@H](C)[C@H](OC)CN(C)C(=O)c3cc(C#N)ccc3OC[C@@H]1O2 do in these assays?
TcdB GH inh: -3

How did CCc1noc(C)c1C(=O)N1CCN(S(=O)(=O)c2ccc(Cl)cc2)CC1 do in these assays?
Mtb FBA inh: 33*; TcdB GH inh: 2; GDH-TPI counter-1: -10; PrPC TRFRET: -3; Y pestis TopoI: 5; Mtb FBA inh conf: 94*; GDH-TPI counter-2: 79*

What do the screens show for `CCCNC(=O)N(C)C[C@H]1Oc2cc(-c3cccnc3)ccc2S(=O)(=O)N([C@@H](C)CO)C[C@H]1C`?
TcdB GH inh: 0

How did Cc1ccc(C)c(OCC(=O)Nc2nc3ccc([N+](=O)[O-])cc3s2)c1C do in these assays?
Mtb FBA inh: 53*; TcdB GH inh: -5; GDH-TPI counter-1: 20; PrPC TRFRET: 4; Y pestis TopoI: -7; Mtb FBA inh conf: 1; GDH-TPI counter-2: -1

Results for O=C(Nc1ccc2c(c1)[C@H]1C[C@H](CC(=O)N3CCCCC3)O[C@H](CO)[C@H]1O2)C1CCOCC1 ?
TcdB GH inh: 0

How did COc1ccccc1NC(=O)Nc1ccccc1C#N do in these assays?
Mtb FBA inh: 10; TcdB GH inh: 0; GDH-TPI counter-1: 0; PrPC TRFRET: 7; Y pestis TopoI: 4

What do the screens show for `O=C(CN1CCOCC1)NCC[C@@H]1CC[C@H](NC(=O)Nc2ccccc2)[C@H](CO)O1`?
TcdB GH inh: 1

How did O=C(NCC(O)CO)c1ccc2[nH]c3ccccc3c2c1 (configuration not stated) do in these assays?
Mtb FBA inh: 63*; TcdB GH inh: 1; GDH-TPI counter-1: -3; PrPC TRFRET: 3; Y pestis TopoI: -1; Mtb FBA inh conf: 135*; GDH-TPI counter-2: 108*

What do the screens show for `COc1ccc2cc(C(=O)c3ccccc3)c(=O)oc2c1`?
Mtb FBA inh: 0; GDH-TPI counter-1: 17; PrPC TRFRET: 1; Y pestis TopoI: -8

What do the screens show for `COc1ccc(-c2cn3cccnc3n2)cc1NC(=O)c1ccc(Br)o1`?
Mtb FBA inh: 30*; GDH-TPI counter-1: 13; PrPC TRFRET: 1; Y pestis TopoI: 29; Mtb FBA inh conf: 9; GDH-TPI counter-2: 5

What do the screens show for `COc1cc2cc(CN(CCO)S(=O)(=O)c3ccccc3Cl)c(=O)[nH]c2cc1OC`?
Mtb FBA inh: 49*; GDH-TPI counter-1: 33*; PrPC TRFRET: -7; Y pestis TopoI: 1; Mtb FBA inh conf: 118*; GDH-TPI counter-2: 101*

Source: PubChem BioAssay
